Rows were chosen to be rich in hits. Some 2.4% of all compounds tested hit in one or more screens of this group.
D2 ag-1 = activates the human D2 dopamine receptor. P14416. DiscoveRx PathHunter D2 beta-arrestin, luminescence, 90 min; 100% = 57 uM dopamine signal. activation, % (test concentration not listed). actives 0.084% (n = 360,000). AID 624465; in the data active = activation above about 40%; inconclusive = between about 15% and that limit
Target sequence (P14416 whole entry, looked up): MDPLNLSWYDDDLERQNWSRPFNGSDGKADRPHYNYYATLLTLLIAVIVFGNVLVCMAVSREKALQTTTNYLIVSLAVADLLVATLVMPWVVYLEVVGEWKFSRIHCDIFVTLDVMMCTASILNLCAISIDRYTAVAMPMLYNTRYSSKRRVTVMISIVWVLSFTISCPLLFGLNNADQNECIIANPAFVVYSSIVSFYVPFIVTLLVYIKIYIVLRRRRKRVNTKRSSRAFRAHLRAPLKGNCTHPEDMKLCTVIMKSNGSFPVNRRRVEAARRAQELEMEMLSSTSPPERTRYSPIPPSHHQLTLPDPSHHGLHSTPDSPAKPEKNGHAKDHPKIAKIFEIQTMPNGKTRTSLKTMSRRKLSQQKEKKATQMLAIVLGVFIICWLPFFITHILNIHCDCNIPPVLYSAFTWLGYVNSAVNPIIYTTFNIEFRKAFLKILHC
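Agonist mode: compounds alone added to overnight-plated D2 PathHunter cells for 90 min at 37 C, with 57 uM final dopamine (EC100) defining full response. Beta-arrestin recruitment detected by chemiluminescent reagent, read after 1 h at ambient temperature.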
D2 PAM-1 = potentiates the human D2 dopamine receptor allosterically. AID 624464. P14416. DiscoveRx D2 beta-arrestin cells, luminescence, 90 min; 100% = 57 uM dopamine signal. potentiation, % (no concentration beside the values). actives 0.23% (n = 360,000); in the data active = potentiation above about 50%; inconclusive = mostly about 30% to 49%
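D2 cells co-treated with compound plus 50 nM dopamine (EC20) for 90 min at 37 deg C to detect potentiation. Beta-arrestin recruitment was read as enzyme-fragment luminescence after 1 h at ambient temperature. Full response was set by 57 uM dopamine.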
D2 ag-2 = D2 dopamine receptor (human) agonism. actives 0.53% (n = 340,000). HEK293 T-REx D2 cells, calcium flux agonist mode. activation, % at 2 µM. AID 485358;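 active = activation over 3 SD above normal in the single-dose calcium agonist read, cut at about 30% in these data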
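In this primary screen, compounds producing a positive calcium signal within 180 s of addition to tetracycline-induced, force-coupled HEK293 Trex D2 cells are flagged; cells are dye-loaded with a no-wash calcium kit beforehand.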
D2 PAM-2 = positively modulates the human D2 dopamine receptor allosterically | HEK293 T-REx D2, calcium flux, EC20 dopamine potentiation | potentiation, % at 10 µM | actives 0.34% (n = 340,000) | AID 485347;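 active = potentiation over 3 SD above the plate norm, cut at about 30% in these data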
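Using a no-wash calcium dye in inducible, force-coupled HEK293 Trex cells expressing D2, we tracked fluorescence each second for 180 s after compound, then for 180 s after EC20 dopamine to detect augmented signalling.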
D2 antag = antagonizes the human D2 dopamine receptor; HEK293 TREx D2 cells, calcium flux, dopamine EC80; actives 2% (n = 340,000); AID 485344; inhibition, % at 10 µM; P14416; in the data active = inhibition above about 30%; inactive = below that, where a call was filed
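Calcium mobilization kinetics were recorded at 1 s intervals in tetracycline-induced HEK293 T-REx D2 cells, first for 180 s after compound addition and then 180 s after EC80 dopamine.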
Hits are given with their value.

O=C(Nc1ccc2c(c1)OCO2)C1CCN(Cc2cc3c(cc2O)OCO3)CC1 was read as D2 ag-1 inactive, D2 PAM-1 inactive, D2 ag-2 inactive, D2 PAM-2 inactive and D2 antag 35.0.
O=C(NCC(c1ccc2c(c1)OCO2)N1CCOCC1)c1ccc(F)cc1 (stereo not given) was read as D2 PAM-2 inactive.
For Cc1c(C(=O)NCCCN2CCCC2=O)oc2ccc(S(=O)(=O)N3CCOCC3)cc12 the results were D2 ag-1 inactive, D2 PAM-1 inactive, D2 ag-2 inactive, D2 PAM-2 inactive and D2 antag 44.
For O=C(NCCCN1CCCCC1)c1ccc2c(c1)NC(=O)C(N1CCCCC1)S2 (stereo not given) the results were D2 ag-1 inactive, D2 PAM-1 inactive, D2 ag-2 inactive, D2 PAM-2 inactive and D2 antag 47.
COc1cc(CCC(=O)Nc2cccc(S(=O)(=O)N(C)C)c2)cc(OC)c1OC was read as D2 ag-1 inactive, D2 PAM-1 inactive, D2 ag-2 inactive, D2 PAM-2 inactive and D2 antag 39.
For CCCCCC(=O)Nc1cc(S(=O)(=O)O)cc2cc(S(=O)(=O)O)cc(O)c12 the results were D2 ag-1 inactive and D2 PAM-1 inactive.
Screening Cc1ccc(OCC(O)CN2CCN(Cc3ccc4c(c3)OCO4)CC2)cc1C (stereo not given) returned D2 ag-1 inactive, D2 PAM-1 inactive, D2 ag-2 inactive, D2 PAM-2 inactive and D2 antag inactive.
CN1CCN(c2nc(NCc3ccco3)nc(N)c2[N+](=O)[O-])CC1 was read as D2 ag-1 inactive, D2 PAM-1 inactive, D2 ag-2 inactive, D2 PAM-2 inactive and D2 antag 77.
O=C(CSc1cn(CC(=O)N2CCCC2)c2ccccc12)Nc1cc(C(F)(F)F)ccc1Cl was read as D2 ag-2 inactive and D2 PAM-2 inactive.
For COc1ccc(N=Cc2c(O)ccc3ccccc23)cc1 the results were D2 ag-1 inactive, D2 PAM-1 inactive, D2 ag-2 inactive, D2 PAM-2 inactive and D2 antag inactive.
`Cc1ccc2c(C)c(C(=O)N3CCN(Cc4ccc5c(c4)OCO5)CC3)oc2c1C` gave D2 ag-1 inactive, D2 PAM-1 inactive, D2 ag-2 inactive, D2 PAM-2 inactive and D2 antag inactive.
COc1ccc(N2C(=O)C(CC(=O)Nc3ccc(F)cc3)N(Cc3ccc4c(c3)OCO4)C2=O)cc1 (stereo not given) was read as D2 ag-2 inactive and D2 PAM-2 inactive.
For COc1ccc(C(=O)NNC2=Nc3cccc4cccc2c34)cc1 the results were D2 ag-1 inactive, D2 PAM-1 inactive, D2 ag-2 inactive, D2 PAM-2 inactive and D2 antag 63.
O=C(N/N=C/c1c(O)ccc2ccccc12)c1cccnc1 was read as D2 ag-1 inactive, D2 PAM-1 inactive, D2 ag-2 inactive, D2 PAM-2 inactive and D2 antag inactive.
OCc1nc2ccccc2n1CC(O)Cn1ccc2ccccc21 (stereo not given) was read as D2 ag-1 inactive, D2 PAM-1 inactive, D2 ag-2 inactive, D2 PAM-2 32 and D2 antag inactive.
`O=C(O)c1nc(-c2ccccc2)n(-c2cccc(C(F)(F)F)c2)n1` gave D2 ag-1 inactive, D2 PAM-1 inactive, D2 ag-2 inactive, D2 PAM-2 44 and D2 antag inactive.
CCCCCCc1cc2cc(S(=O)(=O)c3ccc(F)cc3)c(=O)oc2cc1O was read as D2 ag-1 inactive, D2 PAM-1 inactive, D2 ag-2 inactive, D2 PAM-2 inactive and D2 antag inactive.
`CC1(C)C(C=C(Cl)Cl)C1C(=O)N/N=C/c1ccccc1F` (stereo not given) gave D2 ag-1 inactive, D2 PAM-1 inactive, D2 ag-2 inactive, D2 PAM-2 inactive and D2 antag 59.9.
`Cc1cc(C[n+]2cc(Br)ccc2N)c2ncccc2c1` gave D2 ag-1 inactive, D2 PAM-1 inactive, D2 ag-2 inactive, D2 PAM-2 inactive and D2 antag 32.
`Cc1cccc(NC(=O)CCCN2C(=O)c3ccccc3C2=O)n1` gave D2 ag-1 inactive, D2 PAM-1 inactive, D2 ag-2 inactive, D2 PAM-2 inactive and D2 antag 33.9.
CN1C(C(=O)NCc2cccc(C(F)(F)F)c2)CC2Cn3c(nc4cc5ccccc5cc43)C21 (stereo not given) was read as D2 ag-1 inactive, D2 PAM-1 inactive, D2 ag-2 inactive, D2 PAM-2 inactive and D2 antag 42.6.
Screening CCc1nn(CC(=O)NCCCOC)c(=O)c2cc3ccccc3n12 returned D2 PAM-2 inactive.
Screening CCOC(=O)C1CCCN(C(=O)c2ccc(NC(=O)c3nsc4ccccc34)cc2)C1 (stereo not given) returned D2 ag-2 inactive and D2 PAM-2 inactive.
For CCN(CC)CC(O)COc1ccccc1C(=O)CCc1ccccc1 (stereo not given) the results were D2 ag-1 inactive, D2 PAM-1 inactive, D2 ag-2 inactive, D2 PAM-2 inactive and D2 antag inactive.
COc1ccccc1N1CCN(CC(=O)c2c(C)[nH]c3cc(C)ccc23)CC1 was read as D2 ag-1 inactive, D2 PAM-1 inactive, D2 ag-2 inactive, D2 PAM-2 inactive and D2 antag 64.
`Cc1csc(NC(=O)C2CCCN(S(=O)(=O)c3ccc(Br)s3)C2)n1` (stereo not given) gave D2 ag-1 inactive, D2 PAM-1 inactive, D2 ag-2 inactive, D2 PAM-2 inactive and D2 antag 38.
For CC(=O)Nc1ccc(NC(=O)CC(C)n2ccnc2)cc1 (stereo not given) the results were D2 ag-1 inactive, D2 PAM-1 inactive, D2 ag-2 inactive, D2 PAM-2 inactive and D2 antag inactive.
For C=CC(C)(C)c1[nH]cnc1/C=C1\NC(=O)C(C(C)C)NC1=O (stereo not given) the results were D2 ag-1 inactive, D2 PAM-1 inactive, D2 ag-2 inactive, D2 PAM-2 inactive and D2 antag 76.
Screening CCOC(=O)c1cc(S(=O)(=O)N2CCN(c3ccc(C)cc3C)CC2)[nH]n1 returned D2 ag-2 inactive and D2 PAM-2 inactive.
CC(C)Cc1nnc(NC(=O)c2cc(-c3ccccc3)nc3ccccc23)s1 was read as D2 ag-1 inactive, D2 PAM-1 inactive, D2 ag-2 inactive, D2 PAM-2 30 and D2 antag inactive.
Screening CCN1C[C@@H]2[C@@H]3C(=O)N(Cc4ccccc4)C(=O)[C@@H]3[C@](CC)(C1=O)N2C(=O)c1ccccc1 returned D2 ag-1 inactive and D2 PAM-1 inactive.
For CC(S(=O)(=O)c1ccccc1)S(=O)(=O)c1ccccc1 the results were D2 ag-1 inactive and D2 PAM-1 inactive.
Screening CC(C)Cn1nc(C(=O)NCc2ccccc2CN2CCCC2)c2ccccc2c1=O returned D2 ag-1 inactive, D2 PAM-1 inactive, D2 ag-2 inactive, D2 PAM-2 inactive and D2 antag 44.9.
CCCc1cc(=O)[nH]c2nnc(SCC(=O)NCc3ccc4c(c3)OCO4)n12 was read as D2 ag-1 inactive and D2 PAM-1 inactive.
Screening Cc1ccccc1C(=O)Nc1ccnn1C1CCN(Cc2ccncc2)CC1 returned D2 ag-1 inactive, D2 PAM-1 inactive, D2 ag-2 inactive, D2 PAM-2 inactive and D2 antag 31.

Screens (PubChem)
